Results reported in PubChem BioAssay.

These compounds were tested on Lefty1 (assay: Lefty1 protein binding to printed compounds – biochemical, small-molecule microarray, 635/667 nm fluorescence, primary screen (AID 1139)). Conditions: fluorescence 635/667, higher = more signal.
Compound `CC(C)N1CC=CC23O[C@@H]4C=CCOC(=O)[C@@H]4[C@H]2C(=O)N(CCCCCO)[C@@H]3C1=O` (stereo not given in full) has a composite z-score of 0.204.
`[N-]=[N+]=Nc1ccccc1C[C@@]1(C(=O)N2CCCCC2)N=C(c2ccc(OCCCO)cc2)O[C@@H]1c1ccccc1` showed a composite z-score of -0.322.
With `OCC1C=C(/C=C/c2ccccc2)CN1Cc1ccccc1Br` (stereo not given) the composite z-score was 1.51.
`C=CC[C@@]1(C(=O)N2CCCCC2)N=C(c2ccc(OCCCO)cc2)O[C@@H]1c1ccccc1N=[N+]=[N-]` gave a composite z-score of 0.0928.
Work on `CO[C@H]1O[C@H](CO)[C@@H](OC(=O)Nc2ccc(Oc3ccccc3)cc2)[C@H](OC(=O)Nc2ccc3c(c2)OCO3)[C@@H]1OC(=O)Nc1ccc2c(c1)OCO2` yielded a composite z-score of 0.423.
`COCCOC(=O)N1C(=O)[C@@]2(c3ccccc31)[C@H](C(=O)N1CCc3cc(OC)c(OC)cc3C1)[C@H]1C(=O)O[C@H](c3ccccc3)[C@H](c3ccccc3)N1[C@@H]2c1ccc(O)cc1` showed a composite z-score of 0.788.
`CCCCC(=C=CC[C@@H](O)c1cccc(OCCO)c1)C[C@@H](O)c1ccccn1` gave a composite z-score of 1.2.
`CCOC(=O)C[C@H]1[C@H](OC(=O)c2cc3ccccc3oc2=O)[C@@H](NC(=O)CC(C)C)c2cc(OCCCO)ccc2N1C(=O)c1ccccc1` showed a composite z-score of 0.696.
`CC(C)(C)OC(=O)CC[C@@]1(C(=O)N2CCCCC2)N=C(c2ccc(OCCCO)cc2)O[C@@H]1c1ccccc1` was tested, and the composite z-score was 0.501.
Work on `Cc1ccc(S(=O)(=O)N2C[C@@H](C(=O)O)[C@H](Sc3ccccc3)C[C@H]2c2ccccc2)cc1` yielded a composite z-score of 0.697.
Work on `O=C1[C@H]2C=C(Br)[C@H](C[C@@H]2OCCCCCCO)[C@@]12CO2` yielded a composite z-score of -0.406.
`COc1ccc(C(=O)Nc2cccc(CN3C(=O)[C@]4(O[C@H](CCn5cc(CCO)nn5)[C@@H]([Si](C)(C)c5ccc(OC)cc5)[C@@H]4C)c4ccccc43)c2)cc1` showed a composite z-score of 0.834.
In the case of `C=C[C@H](C)[C@@H](OC(=O)Nc1ccc(SC)cc1)c1ccc(O)c2ccccc12`, the composite z-score is reported as 1.1.
With `COCCOC(=O)N1C(=O)[C@@]2(c3cc(C#CC4(O)CCCCCC4)ccc31)[C@H](C(=O)Nc1nc3ccccc3s1)[C@H]1C(=O)O[C@H](c3ccccc3)[C@H](c3ccccc3)N1[C@@H]2c1ccccc1OCCO` the composite z-score was 0.581.
Work on `C=CCC(OC(C)=O)[C@@H]1[C@@H](N(Cc2ccc(-c3ccccc3)cc2)C(=O)Cc2ccc(F)cc2)c2cc(OCCCO)ccc2N1C(=O)c1ccc2ccccc2c1` (stereo not given in full) yielded a composite z-score of 0.125.
In the case of `CN(C)CCCC[C@@H]1NC(=O)[C@H]2C[C@@H](C(=O)NCCCCCN)[C@@H](c3cccc(OCCO)c3)N2C1=O`, the composite z-score is reported as 1.66.
For `C=CC[C@]1(C(=O)NCc2ccccc2)N=C(c2ccc(OCCCO)cc2)O[C@H]1c1ccccc1CN=[N+]=[N-]`, the composite z-score was 0.497.
Work on `O=C(CS)NCCCCCNC(=O)[C@@H]1C[C@@H]2C(=O)NCC(=O)N2[C@@H]1c1ccc(O)cc1` yielded a composite z-score of 0.269.
Compound `C=CCC(OC(C)=O)[C@@H]1[C@@H](N(Cc2ccc(-c3cccc(C(F)(F)F)c3)o2)C(=O)c2cccc3ccccc23)c2cc(OCCCO)ccc2N1C(=O)Cc1ccc2ccccc2c1` (stereo not given in full) has a composite z-score of -0.0051.
`C=CCC(OC(C)=O)[C@@H]1[C@@H](N(Cc2ccc(-c3cccc(C(F)(F)F)c3)o2)C(=O)Cc2ccc(OC)cc2)c2cc(OCCCO)ccc2N1C(=O)c1ccc2ccccc2c1` (stereo not given in full) showed a composite z-score of 0.199.
Compound `CC(C)CN1C(=O)[C@@]2(c3ccc([N+](=O)[O-])cc3)CC(=O)N(C3CCCCC3)[C@@H]2c2ccc(CO)cc21` has a composite z-score of -0.919.
Work on `O=C1C2C=CC(C(O)C=Cc3ccc([N+](=O)[O-])cc3)N(n3cnnc3)C2C(=O)N1Cc1ccccc1` (stereo not given) yielded a composite z-score of -0.0293.
Work on `O=C1O[C@H](c2ccccc2)[C@H](c2ccccc2)N2[C@H]1[C@@H](C(=O)NC[C@H](O)c1ccccc1)[C@]1(C(=O)Nc3ccc(C#CC4=CCCCC4)cc31)[C@H]2c1ccccc1OCCO` yielded a composite z-score of 0.632.
With `O=C1NC(=O)C2C1C=CC(C(O)c1ccc(I)cc1)N2Nc1ccc(Cl)cc1Cl` (stereo not given) the composite z-score was -0.199.
Compound `CC(C)CCC[C@@H](C)[C@H]1CC[C@@]2(C)C3=C(CC[C@]12C)[C@@]1(C)CC[C@H](OC(=O)c2ccc(C(F)(F)F)nc2)C(C)(C)C1CC3` (stereo not given in full) has a composite z-score of 0.666.
`CC(C)(C)OC(=O)CC[C@]1(C(=O)NCCN2CCOCC2)COC(c2ccc(OCCCO)cc2)=N1` showed a composite z-score of 0.78.
For `CN1C(=O)C2C=CC(C(O)c3ccccc3)N(N3CCCCC3)C2C1=O` (stereo not given), the composite z-score was 0.0104.
`CC[C@@H]1C=C(C(=O)O)[C@H](c2cccc3ccccc23)N1S(=O)(=O)c1ccc(C)cc1` gave a composite z-score of -0.103.
For `C=CCNC(=O)[C@H]1[C@@H]2C(=O)O[C@@H](c3ccccc3)[C@@H](c3ccccc3)N2[C@@H](c2ccc(OCCO)cc2)[C@]12C(=O)Nc1ccc(C#CCC(C(=O)OC)C(=O)OC)cc12`, the composite z-score was 0.385.
`C=CCN1Cc2ccccc2[C@@H]2OC(c3ccc(OCCCO)cc3)=N[C@]2(CCS(=O)(=O)c2ccccc2)C1=O` gave a composite z-score of 0.602.
`C[N+](C)(C)CCCC[C@@H]1NC(=O)[C@H]2C[C@@H](C(=O)NCCCCCCNC(=O)CS)[C@@H](c3ccc(O)cc3)N2C1=O` gave a composite z-score of 0.0544.
For `CC(=O)Nc1cc(Br)ccc1C(=O)NCc1ccccc1`, the composite z-score was -0.285.
`O=C1C2C=CC(C(O)c3ccc4c(c3)OCO4)N(Nc3ccc([N+](=O)[O-])cc3)C2C(=O)N1c1ccccc1` (stereo not given) showed a composite z-score of 0.313.
Compound `COc1ccc(C(O)C2C=CC3C(=O)N(C)C(=O)C3N2N(c2ccccc2)c2ccccc2)c2ccccc12` (stereo not given) has a composite z-score of 1.09.
With `COc1cc2c(cc1O)C=[N+](Cc1cc3c(cc1Br)OCO3)CC2` the composite z-score was -0.553.
